Reference: ChEMBL document CHEMBL1201862, “PubChem BioAssay data set” (2004)
Screen size: about 57,000 sequences; about 2,500 (4.4%) were called active. Cut-off read from the data, not from the text of the source: active = GI50 up to about 1.1 µM and inactive = higher. A selection follows. Results with a measured potency or affinity are listed apart.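 Where inhibition never reached the appropriate level, the endpoint shown equals the highest concentration tested. Otherwise, values were interpolated linearly from a five-concentration, 48-hour dose response in 96-well plates. At the GI50, growth is halved.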

test system: UACC-257; assay: NCI tumour cell line growth inhibition, 48 h

In order of rising GI50:
1. [Bis(aminomethyl)ethylmethylsilane]tetrachloroplatinum(IV), CHEMBL2146192  3.3 µM
2. CISPLATIN, CHEMBL11359  4.09 µM
3. [Bis(aminomethyl)diethylsilane]tetrachloroplatinum(IV), CHEMBL2146203  4.79 µM
4. cis-Bis[[(trimethylsilyl)methyl]amino]tetrachloroplatinum(IV), CHEMBL2146191  5.31 µM
5. [Bis(aminomethyl)pentamethylenesilane]dichloropaltinum(II), CHEMBL2146202  6.81 µM
6. [Bis(aminomethyl)pentamethylenesilane]tetrachloropaltinum(IV), CHEMBL2146204  7.19 µM
7. [Bis(aminomethyl)dimethylsilane]tetrachloroplatinum(IV), CHEMBL2146190  15.1 µM
8. [Bis(aminomethyl)tetramethylenesilane]tetrachloropaltinum(IV), CHEMBL2146189  16.4 µM
9. mu-(1,7-nanodiamine-N,N')bis-(cis-aminedichloroplatimum (II)), CHEMBL2146215  20.1 µM
10. [Bis(aminomethyl)dimethylsilane]dichloroplatinum (II), CHEMBL2146201  45.7 µM
11. [Bis(aminomethyl)tetramethylenesilane]dichloropaltinum(II), CHEMBL2146205  59.7 µM
